Screens: PubChem BioAssay, National Center for Advancing Translational Sciences (NCATS)
BAZ2B inh: BAZ2B (human) inhibition. AlphaScreen BAZ2B-H3K14Ac peptide displacement. Q9UIF8. 4.4% of 360,000 active. Potency, µM (top dose mostly 114 µM), hits mostly inhibitors; note: nearly all actives have a fitted effect of over 60% in size
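BAZ2B (50 nM) with biotin-H3(5-23)K14Ac peptide (50 nM) in PBS pH 7.4, 0.01% Tween-20, preformed 30 min, then compound 30 min at room temperature; top concentration 110uM. AlphaScreen streptavidin donor/nickel chelate acceptor beads (10 ug/mL final), 20 min dark, signal read.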
G9a inh: blocks human histone lysine methyltransferase G9a. Potency, µM (highest dose often 102 µM), hits mostly inhibitors. G9a H3K9 monomethylation, AlphaScreen, 2 h. 8.8% of 350,000 active; note: nearly all actives have a fitted effect of over 75% in size
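Chemiluminescent proximity detection of H3K9 monomethylation, read after 10 min bead incubation in the dark. Reaction: 20 nM G9a, 500 nM biotin-H3K9 peptide, 20 uM SAM cofactor, 2 h, room temperature, following 15 min enzyme-compound preincubation.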
HP1b binding inh: inhibitors of HP1-beta chromodomain binding to methylated histone tails; AlphaScreen HP1-beta / biotin-H3K9me3 peptide binding; Potency, µM (doses to about 114 µM), hits mostly inhibitors; 0.56% of 390,000 active; AID 540317; note: nearly all actives have a fitted effect of over 70% in size
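HP1-beta protein (50 nM final) preincubated 30 min at room temperature with biotinylated H3(1-18)K9me3 peptide (50 nM) in PBS pH 7.4, 0.01% Tween-20, then compound added for 30 min. AlphaScreen streptavidin donor/nickel chelate acceptor beads (10 ug/mL final), 30 min dark, luminescence read.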
PLK1 PBD block: blocks phosphopeptide binding to human PLK1 polo-box domain | P53350 | Plk1 PBD binding of FITC phosphopeptide, fluorescence polarization | Potency, µM, usual class: inhibitors | 2.8% of 360,000 active | AID 720504; note: series mostly up to about 57 µM; nearly all actives have a fitted effect of over 65% in size
PI5P4K alpha inh: blocks human PI5P4K alpha kinase activity; max response, %; 1.2% of 330,000 active; AID 652105; PI5P4Kalpha enzyme, ADP-Glo luminescence, 60 min; hits give low values; P48426; active = max response of -50% or lower; inconclusive = between -30% and -50%; inactive = -30% or higher; note: value at the top dose of about 77 µM
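ADP-Glo luminescence end-point after a 60 min room-temperature kinase reaction. PI5P4Kalpha and substrate in HEPES pH 7.4 buffer with EGTA, 0.1% CHAPS and 5% DMSO; ATP at 5 microM final.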
JMJD2A Tudor inh: inhibitors of human JMJD2A Tudor domain; O75164; AlphaScreen JMJD2A-Tudor / H3K4me3 peptide binding; Potency, µM (titrated, usually from 114 µM), most hits filed as inhibitors; 4.4% of 390,000 active; note: nearly all actives have a fitted effect of over 50% in size
Target sequence (O75164 whole entry, looked up, the tested form may be a part): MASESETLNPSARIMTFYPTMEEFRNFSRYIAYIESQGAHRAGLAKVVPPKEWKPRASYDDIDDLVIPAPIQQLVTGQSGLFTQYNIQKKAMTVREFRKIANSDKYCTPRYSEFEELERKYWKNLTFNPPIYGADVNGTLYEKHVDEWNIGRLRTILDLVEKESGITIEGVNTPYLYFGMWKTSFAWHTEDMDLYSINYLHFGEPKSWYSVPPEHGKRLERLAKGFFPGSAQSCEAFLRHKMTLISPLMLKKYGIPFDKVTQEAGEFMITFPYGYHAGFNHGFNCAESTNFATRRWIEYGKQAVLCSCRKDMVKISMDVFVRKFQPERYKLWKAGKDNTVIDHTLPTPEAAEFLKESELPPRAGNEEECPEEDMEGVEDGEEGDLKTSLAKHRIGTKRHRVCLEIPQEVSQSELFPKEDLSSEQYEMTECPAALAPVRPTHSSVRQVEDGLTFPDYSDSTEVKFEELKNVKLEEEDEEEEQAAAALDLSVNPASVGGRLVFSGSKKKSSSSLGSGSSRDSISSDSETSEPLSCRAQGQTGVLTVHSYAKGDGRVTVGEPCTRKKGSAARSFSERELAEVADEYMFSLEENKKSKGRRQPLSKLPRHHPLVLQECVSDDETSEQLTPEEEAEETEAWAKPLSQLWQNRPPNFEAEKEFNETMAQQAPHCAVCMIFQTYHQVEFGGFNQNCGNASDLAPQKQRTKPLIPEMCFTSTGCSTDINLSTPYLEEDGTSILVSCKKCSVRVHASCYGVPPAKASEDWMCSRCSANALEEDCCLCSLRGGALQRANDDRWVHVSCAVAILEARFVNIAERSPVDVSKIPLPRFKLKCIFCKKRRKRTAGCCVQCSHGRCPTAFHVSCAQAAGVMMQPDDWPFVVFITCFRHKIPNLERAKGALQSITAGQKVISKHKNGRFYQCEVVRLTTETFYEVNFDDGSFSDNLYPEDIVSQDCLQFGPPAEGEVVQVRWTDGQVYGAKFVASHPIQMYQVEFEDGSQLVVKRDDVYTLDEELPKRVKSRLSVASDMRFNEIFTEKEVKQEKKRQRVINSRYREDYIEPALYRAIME
Each line names hits and unclear results; the compound was inactive in the other large screens; ! = repeats disagree. Rows were chosen to be rich in hits. Some 12% of all compounds tested hit in one or more screens of this group. Unless noted, calls come from the whole dose curve; as a rule, active = well fitted curve in the direction sought with a large enough effect; inconclusive = small, poorly fitted or top-dose-only effect, or another doubt; inactive = no such curve, though single readings can be large; an effect the other way counts as inactive or inconclusive.

Fc1ccc(-c2csc3ncnc(Nc4ccc(N5CCOCC5)cc4)c23)cc1	BAZ2B inh 39.8µM, JMJD2A Tudor inh inconclusive (no result: PI5P4K alpha inh)
CC(C)(C)c1ccc(NC(=O)C2=CN3CCS(=O)(=O)N=C3C=C2)cc1	G9a inh 7.1µM
COc1ccc(CN(C)C(C)C(=O)Nc2ccc(S(=O)(=O)N3CCCCC3)cc2)cc1F (configuration not stated)	none
C[C@H]1CN([C@@H](C)CO)S(=O)(=O)c2ccc(C#Cc3ccccn3)cc2O[C@@H]1CN(C)C(=O)C1CC1	none (no result: BAZ2B inh, G9a inh, HP1b binding inh, JMJD2A Tudor inh)
COc1ccc(OCc2nc(C#N)c(N3CCN(c4ccc(OC)cc4)CC3)o2)cc1	BAZ2B inh inconclusive, G9a inh 11µM, JMJD2A Tudor inh inconclusive
Cc1cccc(CNC(=O)c2ccc3nc(-c4ccccc4)c(-c4ccccc4)nc3c2)c1	none (no result: PLK1 PBD block, PI5P4K alpha inh)
Nc1ccc(C(=O)N2CCN(S(=O)(=O)c3ccc4c(c3)OCCO4)CC2)cc1[N+](=O)[O-]	none (no result: G9a inh)
CCc1ccc(C(=O)C[n+]2cccc3cc(OC)ccc32)cc1	none
O=C(Nc1ccc(CN2CCOCC2)cc1)c1ccccc1F	none (no result: PI5P4K alpha inh)
COc1ccc(-c2cn(-c3ccc(C)cc3)c(=O)n2CC(=O)Nc2cccc(F)c2)cc1	BAZ2B inh inconclusive, G9a inh inconclusive, JMJD2A Tudor inh 79µM
CC12CCC(c3c1nc1ccccc1[n+]3[O-])C2(C)C (configuration not stated)	PLK1 PBD block 18.9µM, JMJD2A Tudor inh 44.7µM
CN1CCN(C(=O)CCCN2C(=O)/C(=C/c3cccc(Br)c3)SC2=S)CC1	BAZ2B inh 45µM, G9a inh 40µM, HP1b binding inh 40µM, PLK1 PBD block inconclusive, JMJD2A Tudor inh 35µM
O=S(=O)(c1ccccc1)c1nc(-c2ccccc2)oc1N1CCOCC1	none
CC(C)(C)NC(=O)NC(=O)CN1CCN(c2ccccc2)CC1	none
CCc1cccc(NC(=O)Cn2c(=O)n(CCCCCC(=O)NCc3ccc(F)cc3)c(=O)c3sccc32)c1	none (no result: PLK1 PBD block, PI5P4K alpha inh)
Cc1ccccc1-c1nc(CN2CCC(C(=O)NCc3ccc(F)cc3)CC2)c(C)o1	BAZ2B inh inconclusive (no result: PLK1 PBD block, PI5P4K alpha inh)
COc1ccccc1C(=O)OCC(=O)c1ccc(CNC(C)=O)s1	none (no result: BAZ2B inh, G9a inh)
COC(=O)[C@]1(C)N[C@H](CN(C)C(=O)c2ccccc2)[C@@H]2C(=O)N(Cc3ccccc3)C(=O)[C@@H]21	none (no result: BAZ2B inh, G9a inh)
CC12CCC(=O)N1C(C(=O)Nc1ccc(F)c(Cl)c1)CS2 (configuration not stated)	none
[O-]/C(=C(\C(=S)Nc1ccccc1F)[n+]1ccccc1)c1ccc(OC(F)F)cc1	G9a inh 50µM, PLK1 PBD block inconclusive
Cc1cccc(/C=N/NC(=O)C2CCCNC2=O)c1 (configuration not stated)	none
CC(Cc1cccs1)NC(=S)Nc1ccc(F)cc1 (configuration not stated)	none
CCOC(=O)N1CCN(C(=O)c2ccc3c(c2)N(CC)CCS3)CC1	G9a inh 35.5µM
CC(OC(=O)CSCC(=O)Nc1ccc(Cl)cc1)C(=O)N(C)Cc1ccccc1 (configuration not stated)	none (no result: BAZ2B inh, G9a inh)
CCN1CCN(c2ccc(S(=O)(=O)N3CCCCC3)cc2NC(=O)c2cccc(F)c2)CC1	G9a inh inconclusive
Fc1cccc(Cc2c(-c3ccco3)nc3c(Cl)cc(C(F)(F)F)cn23)c1	PLK1 PBD block 12µM, PI5P4K alpha inh inconclusive (no result: BAZ2B inh, G9a inh, HP1b binding inh, JMJD2A Tudor inh)
Cc1oc(/N=C/c2ccc(Cl)cc2Cl)c(C#N)c1C	G9a inh 45µM
COc1ccc2ccc(O)c(CN3CCN(S(=O)(=O)c4cc([N+](=O)[O-])ccc4C)CC3)c2c1	G9a inh 1.26µM
CNC(=S)N1N=C(c2cccs2)CC1c1ccc(OC)cc1 (configuration not stated)	BAZ2B inh inconclusive
Cc1cc(O)c(C(C[N+](=O)[O-])c2ccc(Cl)cc2Cl)c(=O)o1 (configuration not stated)	BAZ2B inh inconclusive, G9a inh 4.5µM, PLK1 PBD block inconclusive (no result: PI5P4K alpha inh)
O=C(O)Cc1sc(Nc2ccc(C(=O)O)cc2)nc1-c1ccccc1	none (no result: PLK1 PBD block, PI5P4K alpha inh)
CN(C)CCNc1nc2sc3c(c2c(=O)n1CCc1ccccc1)CCCCC3	BAZ2B inh 44.7µM, G9a inh 39.8µM, JMJD2A Tudor inh 50.1µM
CC(=O)c1ccc(N2CCN(C(=O)c3ccc4[nH]c(C)c(C)c4c3)CC2)cc1	JMJD2A Tudor inh inconclusive (no result: BAZ2B inh, G9a inh)
